The results in this text go back to PubChem BioAssay (Tox21).

Values joined by “and” are separate entries in the source; they are usually repeats but may differ in a detail not shown here. Equal entries are not always repeated. A number with no mark means an inactive call. Results filed as inconclusive are left out. Active and inactive are the calls of the source. Unless noted, calls come from the whole dose curve; as a rule, active = well fitted curve in the direction sought with a large enough effect in the repeat runs; inconclusive = weak or mixed curves; inactive = no such curve, though single readings can be large; an effect the other way counts as inactive or inconclusive.

Test [1] in a line: qHTS assay to identify small molecule agonists of the constitutive androstane receptor (CAR) signaling pathway - cell viability counter screen (AID 1224836). Note: nearly all actives have a fitted effect of over 45% in size. Note: potency is the fitted concentration of half-maximal effect. The essentials:
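Cells were seeded and incubated 4 hrs. Compounds were added across 15 concentrations together with PK11195 at 0.75 uM final. Plates were incubated 23 hrs at 37 C. CellTiter-Fluor was added and fluorescence measured.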
(In general: In qHTS, concentration-response curves come from the screen itself.)

Test [2] is described as follows: qHTS assay to identify small molecule antagonists of the constitutive androstane receptor (CAR) signaling pathway - cell viability counter screen (AID 1224837). Note: nearly all actives have a fitted effect of over 45% in size. Note: potency is the fitted concentration of half-maximal effect. The essentials:
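Read-out: CellTiter-Fluor fluorescence after 23 hr at 37 C/5% CO2. Cells: HepG2 double-stable for hCAR and CYP2B6-2.2kb. Compounds tested at 15 concentrations in the presence of CITCO, final concentration 50 nM.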

The target in test [3] is Nuclear receptor subfamily 1 group I member 3 (Homo sapiens) (UniProt Q14994). As to the kind of experiment: qHTS assay to identify small molecule antagonists of the constitutive androstane receptor (CAR) signaling pathway (AID 1224838).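 Note: HepG2 cells stably expressing hCAR with CYP2B6 luciferase reporter stimulated by CITCO; nearly all actives have a fitted effect of over 40% in size.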 The essentials:
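Read-out: ONE-Glo luciferase luminescence after 30 min at room temperature. HepG2-CYP2B6-hCAR double-stable cells, compounds in 15-point titration plus 50 nM CITCO final, 24 h at 37 C/5% CO2.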

Test [4] has the same target. As to the kind of experiment: qHTS assay to identify small molecule agonists of the constitutive androstane receptor (CAR) signaling pathway (AID 1224839).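 For activation: HepG2 cells stably carrying human CAR and a CYP2B6 luciferase reporter.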 Note: nearly all actives have a fitted effect of over 15% in size. Note: potency is the fitted concentration of half-maximal effect. The method in brief: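 Cells were plated and incubated 4 hrs, then dosed with compounds at 15 concentrations. PK11195 was added to 0.75 uM final. After 24 hrs at 37 C, luciferase luminescence was measured.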
Test [5] in a line: qHTS assay to identify small molecule antagonists of the estrogen related receptor signaling pathway with the pleiotropic PPARgamma coactivator (PGC) from Tox21 10K library - cell viability counter screen (AID 1224840; active = well fitted cell-killing curve with a large enough effect in the repeat runs, not every such curve was filed as active; note: nearly all actives have a fitted effect of over 40% in size; note: potency is the fitted concentration of half-maximal effect). The essentials: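 Fluorescence read-out of CellTiter-Fluor viability reagent, added after cells had been exposed to compound in DMSO for 17.5 h at 37 C; 30 min development at 37 C/5% CO2. Cells: PGC/ERR line, 2,000/well.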

The nature of test [6]: qHTS assay to identify small molecule agonists of the estrogen related receptor signaling pathway with the pleiotropic PPARgamma coactivator (PGC) from Tox21 10K library (AID 1224842). Note: nearly all actives have a fitted effect of over 15% in size. The essentials:
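PGC/ERR reporter cell line, 2,000 cells per well, incubated 6 h at 37 C before 23 nL compound in DMSO was added. After 18 h at 37 C, One-Glo luminescence read following 30 min at room temperature.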

Test [7] has as its target Thyrotropin receptor (Homo sapiens) (UniProt P16473). Put plainly: qHTS assay to identify small molecule agonists of the thyroid stimulating hormone receptor (TSHR) signaling pathway (AID 1224843; calls by dose curve; note: nearly all actives have a fitted effect of over 45% in size). The essentials:
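Agonist-mode screen: TSHR HEK293 cells received test chemicals for half an hour at room temperature, then HTRF cAMP detection reagents for one hour prior to fluorescence measurement. Each chemical ran as a 15-concentration series, triplicated.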

Test [8] in a line: qHTS assay to identify small molecule agonists of the hypoxia (HIF-1) signaling pathway - cell viability counter screen (AID 1224844; calls by dose curve; note: nearly all actives have a fitted effect of over 50% in size; note: potency is the fitted concentration of half-maximal effect). The method in brief: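 CellTiter-Glo luminescence read-out, 30 min RT, taken in the same wells as the beta-lactamase HRE reporter assay; HRE-bla ME-180 cells, 0.5% dialyzed FBS, 17 hr compound treatment at 37C, 5% CO2.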
The nature of test [9]: qHTS assay to identify small molecule agonists of H2AX (AID 1224845; active = well fitted activation curve with a large enough effect in the signal ratio in the repeat runs, not every such curve was filed as active; the % refers to the signal ratio). The method in brief: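 Wild-type CHO-K1 cells, plated overnight, exposed 3hr at 37C to 15 concentrations (0.76% DMSO final). Lysed, then HTRF anti-pH2AX (S139) cryptate and anti-H2AX-d2 antibodies, 24 hr room temperature; 665/620 nm emission read.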
Test [10] can be described thus: qHTS assay to identify small molecule agonists of H2AX - cell viability counter screen (AID 1224847; calls by dose curve; note: nearly all actives have a fitted effect of over 30% in size; note: potency is the fitted concentration of half-maximal effect). The essentials:
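Cytotoxicity counter screen in wild-type CHO-K1 cells: a 3 hr compound treatment at 37C across 15 concentrations, followed by CellTiter-Glo luminescence to gauge viable cells.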

The nature of test [11]: qHTS assay to identify small molecule antagonists of the estrogen related receptor (ERR) signaling pathway from Tox21 library (AID 1224848). Note: nearly all actives have a fitted effect of over 50% in size. Note: potency is the fitted concentration of half-maximal effect. The method in brief: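 Quantitative high-throughput format: ERR reporter cells (2,000/well) pre-incubated 6 h, treated 18 h at 37 C with compounds in DMSO alongside positive and negative controls, then read by ONE-Glo luminescence.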

The nature of test [12]: qHTS assay to identify small molecule agonists of the estrogen related receptor (ERR) signaling pathway from Tox21 library (AID 1224849; calls by dose curve; note: nearly all actives have a fitted effect of over 15% in size). Particulars: ERR reporter cell line, ONE-Glo luciferase, 18 h; at 92.4 µM (top of the series) unless noted. The method in brief: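 Luminescence readout (ONE-Glo, 30 min RT) after 18 h compound exposure at 37 C of NTP-supplied ERR reporter cells; cells were plated 6 h before compound addition by pin tool.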

Test [13] can be described thus: qHTS RealTime-Glo MT Cell Viability Assay in HepG2 cells - 24 hour (AID 1224867). Note: nearly all actives have a fitted effect of over 50% in size. Note: potency is the fitted concentration of half-maximal effect. The method in brief: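 Real-time, nonlytic viability: 600 HepG2 cells/well mixed with NanoLuc enzyme plus prosubstrate; 5 h settle, compound (DMSO) added by pintool; luminescence monitored over 40 h at 37 C.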
Test [14] in a line: A CellTox Green Cytotoxicity Assay to monitor cytotoxicity in HEK293 cells - 0 hour (AID 1224869). Note: nearly all actives have a fitted effect of over 50% in size. The essentials:
(§1)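 Read-out: fluorescence of a cell-impermeant cyanine dye staining DNA of dead cells, proportional to cytotoxicity. HEK293, 600 cells/well with reagent, compound (23 nL DMSO) added after 5 h; reads at 0, 8, 16, 24, 32, 40 h.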

Test [15] is described as follows: qHTS RealTime-Glo MT Cell Viability Assay in HepG2 cells - 40 hour (AID 1224870). Note: nearly all actives have a fitted effect of over 50% in size. The essentials:
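HepG2 cells (600/well) mixed with RealTime-Glo MT reagent, settled 5 h at 37 C/5% CO2 before compound addition. Nonlytic NanoLuc luminescence from viable-cell prosubstrate reduction read repeatedly during 40 h treatment at 37 C.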

Test [16] in a line: A CellTox Green Cytotoxicity Assay to monitor cytotoxicity in HEK293 cells - 40 hour (AID 1224871). Note: nearly all actives have a fitted effect of over 45% in size. Note: potency is the fitted concentration of half-maximal effect. The method in brief: as §1
Test [17] can be described thus: qHTS assay to identify small molecule antagonists of the estrogen related receptor signaling pathway with the pleiotropic PPARgamma coactivator (PGC) from Tox21 10K library (AID 1224841; call rule not given here; note: potency is the fitted concentration of half-maximal effect). The method in brief:
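Luminescence read-out (One-Glo luciferase reagent, 30 min at room temperature) from PGC/ERR cells exposed to DMSO-dissolved test compounds for 18 h at 37 C; cells, 2,000 per well, had been preincubated 6 h before compound transfer.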

A short description of test [18]: qHTS RealTime-Glo MT Cell Viability Assay in HEK293 cells - 16 hour (AID 1224872). Note: nearly all actives have a fitted effect of over 50% in size. Note: potency is the fitted concentration of half-maximal effect. The essentials:
(§2)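 Cells + reagent dispensed (600 cells/well, HEK293) → 5 h at 37 C/5% CO2 → 23 nL compound in DMSO pinned → 40 h at 37 C → luminescence read at 0, 8, 16, 24, 32, 40 h.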

A short description of test [19]: qHTS RealTime-Glo MT Cell Viability Assay in HEK293 cells - 32 hour (AID 1224868). The essentials: as §2
The nature of test [20]: qHTS assay to identify small molecule agonists of the hypoxia (HIF-1) signaling pathway (AID 1224846; active = well fitted activation curve with a large enough effect in the signal ratio in the repeat runs, not every such curve was filed as active; the % refers to the signal ratio). The essentials: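 Beta-lactamase FRET read-out (CCF4-AM substrate) from ME-180 cells carrying an HRE-driven bla reporter, after 17 hrs compound exposure at 37C/5% CO2. Cells were seeded at 2,000 per well in 0.5% dialyzed FBS medium and preincubated 5 hrs.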
% is set by controls: 0 for no effect and ±100 for the full control effect.

Nuclear receptor subfamily 1 group I member 3 (Homo sapiens), sequence (Q14994 whole entry, looked up): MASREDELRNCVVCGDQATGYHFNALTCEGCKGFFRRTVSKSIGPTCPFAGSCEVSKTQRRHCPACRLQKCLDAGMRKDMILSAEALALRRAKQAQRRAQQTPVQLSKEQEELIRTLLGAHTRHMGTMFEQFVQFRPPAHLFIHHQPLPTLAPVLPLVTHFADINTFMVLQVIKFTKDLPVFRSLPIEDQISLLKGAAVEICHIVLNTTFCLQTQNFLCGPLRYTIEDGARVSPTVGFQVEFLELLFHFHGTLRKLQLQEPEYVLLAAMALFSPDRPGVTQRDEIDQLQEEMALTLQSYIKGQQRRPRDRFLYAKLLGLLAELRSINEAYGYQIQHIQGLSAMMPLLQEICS
Thyrotropin receptor (Homo sapiens), sequence (P16473 whole entry, looked up): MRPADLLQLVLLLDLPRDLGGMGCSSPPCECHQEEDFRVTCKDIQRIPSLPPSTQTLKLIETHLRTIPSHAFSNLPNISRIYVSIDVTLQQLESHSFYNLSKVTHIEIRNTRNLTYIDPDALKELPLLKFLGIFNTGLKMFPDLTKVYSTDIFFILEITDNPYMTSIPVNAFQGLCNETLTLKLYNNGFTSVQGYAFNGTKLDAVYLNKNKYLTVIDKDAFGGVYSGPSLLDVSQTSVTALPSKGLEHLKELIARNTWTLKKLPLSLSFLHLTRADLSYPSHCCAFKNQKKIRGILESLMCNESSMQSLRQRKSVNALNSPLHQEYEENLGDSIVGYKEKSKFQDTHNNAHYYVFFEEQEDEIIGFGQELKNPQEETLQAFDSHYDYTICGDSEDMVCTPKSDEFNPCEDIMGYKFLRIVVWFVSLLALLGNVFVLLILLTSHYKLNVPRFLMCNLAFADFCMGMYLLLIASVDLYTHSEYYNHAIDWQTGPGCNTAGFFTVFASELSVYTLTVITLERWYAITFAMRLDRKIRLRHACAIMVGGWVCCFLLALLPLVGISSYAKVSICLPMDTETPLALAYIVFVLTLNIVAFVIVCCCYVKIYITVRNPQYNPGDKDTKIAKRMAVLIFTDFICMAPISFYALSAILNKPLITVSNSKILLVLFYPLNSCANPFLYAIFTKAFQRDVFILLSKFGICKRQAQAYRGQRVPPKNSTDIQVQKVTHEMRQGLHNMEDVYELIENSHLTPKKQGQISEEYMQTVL

As for `Cn1cc(C(=O)[C@@H]2CCc3nc[nH]c3C2)c2ccccc21`, the Potency entry in test [1], in [2], in [3], in [4], in [5] and in test [6] was “inactive” in each case. Besides, the Potency entry in test [7], in test [8], in test [9], in test [10], in test [11] and in test [13] was “inactive” in each case. The Potency result in [14], in test [15] and in [16] was “inactive” in each case. Also, in [12], the activity change, positive = activation is -13.3% [at 42.5 µM].
As for `Cc1cc(CCN2CCN(c3nsc4ccccc34)CC2)cc2c1NC(=O)CC2(C)C`, the Potency in [1] was 48.6 µM (active); in test [2], 54.5 µM (active); in test [4] it was 21.7 µM (active); in test [5], 27.3 µM (active); in [17], 7.7 µM (active); in [8] it was 38.9 µM (active). The Potency is 113 µM (active) in test [10]; 5.45 µM (active) in [11]; 54.9 µM (active) in [13]; 49 µM (active) in test [16]; 13.8 µM (active) in test [18]. Further, the Potency entry in test [3], in [6], in test [9] and in test [14] was “inactive” in each case. Besides, the activity change, positive = activation in test [12] is -74.7%.
In the case of `CCCC1O[C@@H]2C[C@H]3[C@@H]4CCC5=CC(=O)C=C[C@]5(C)[C@H]4[C@@H](O)C[C@]3(C)[C@]2(C(=O)CO)O1` (stereo partly drawn), the Potency entry in test [1], in [2], in [3], in test [4], in test [5] and in [6] was “inactive” throughout. Further, the Potency entry in test [9], in [10], in [13], in test [14] and in test [16] was “inactive” each time. Also, the Potency was 48.6 µM (active) in test [17]; 49 µM (active) and 54.9 µM (active) in test [8]; 27.3 µM (active) and 34.4 µM (active) in [11]. For the same compound, in test [12], the activity change, positive = activation is -61.9% and -49.1%.
`CC(C)(C)C(=O)OCOC(=O)[C@@H]1N2C(=O)[C@@H](NC(=O)[C@H](N)c3ccccc3)[C@H]2SC1(C)C`: the Potency entry in test [1], in test [2], in test [3], in test [4], in [5] and in [17] was “inactive” each time. In addition, the Potency result in test [6], in [7], in test [8], in [9], in [10] and in test [11] was “inactive” throughout. The Potency entry in test [13], in [19], in test [14], in test [15], in test [16] and in test [18] was “inactive” throughout. For the same compound, in test [12], the activity change, positive = activation is 0.778% [at 42.5 µM].
For `CCC(N)(CO)CO`, the Potency entry in [1], in [2], in test [3], in test [4], in [5] and in test [17] was “inactive” throughout. For the same compound, the Potency result in [6], in test [9], in test [20], in test [10], in [11] and in [13] was “inactive” each time. Further, the Potency entry in test [19], in test [14], in test [15] and in [18] was “inactive” each time. For the same compound, the activity change, positive = activation in test [12] was 6.45%.
